Laboratory results reported in PubChem BioAssay (Tox21).
Inconclusive results are not listed. The source made the active and inactive calls. Unless noted, calls come from the whole dose curve; as a rule, active = well fitted curve in the direction sought with a large enough effect in the repeat runs; inconclusive = weak or mixed curves; inactive = no such curve, though single readings can be large; an effect the other way counts as inactive or inconclusive.

Legend:
[1] = qHTS assay to identify small molecule agonists of the hypoxia (HIF-1) signaling pathway - cell viability counter screen (AID 1224844; calls by dose curve; note: nearly all actives have a fitted effect of over 50% in size; note: potency is the fitted concentration of half-maximal effect)
Summary of the method: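 HRE-bla ME-180 cells, 2,000/well in 0.5% dialyzed FBS medium, treated 17 h at 37C with compounds. Viability read in the same wells as the bla reporter, by CellTiter-Glo luminescence after 30 min at room temperature.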

[2] = qHTS assay to identify small molecule agonists of H2AX (AID 1224845; active = well fitted activation curve with a large enough effect in the signal ratio in the repeat runs, not every such curve was filed as active; the % refers to the signal ratio; note: potency is the fitted concentration of half-maximal effect)
Summary of the method: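 Phospho-H2AX Ser139 measured by HTRF (ex 320 nm; em 665 and 620 nm) after 24 hr antibody incubation. Compounds, 15 concentrations, 0.76% DMSO, were applied to CHO-K1 cells for 3hr at 37C before lysis.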

[3] = qHTS RealTime-Glo MT Cell Viability Assay in HEK293 cells - 32 hour (AID 1224868); note: nearly all actives have a fitted effect of over 50% in size; note: potency is the fitted concentration of half-maximal effect
Summary of the method: (§1)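 HEK293 cells seeded with NanoLuc/prosubstrate reagent, rested 5 h at 37 C, then dosed and kept at 37 C up to 40 h. Nonlytic real-time luminescence from viable cells read at 0, 8, 16, 24, 32 and 40 h.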

[4] = A CellTox Green Cytotoxicity Assay to monitor cytotoxicity in HEK293 cells - 0 hour (AID 1224869); note: % is set by controls: 0 for no effect and ±100 for the full control effect; nearly all actives have a fitted effect of over 50% in size
Summary of the method: (§2)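 HEK293 cells, 600/well, were preincubated 5 hours and then exposed to compounds at 37 C for up to 40 hours. A cell-impermeant cyanine dye staining dead-cell DNA was read by fluorescence at 0, 8, 16, 24, 32 and 40 h time points.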

[5] = A CellTox Green Cytotoxicity Assay to monitor cytotoxicity in HEK293 cells - 40 hour (AID 1224871); note: nearly all actives have a fitted effect of over 45% in size; note: potency is the fitted concentration of half-maximal effect
Summary of the method: as §2

[6] = qHTS RealTime-Glo MT Cell Viability Assay in HEK293 cells - 16 hour (AID 1224872); note: nearly all actives have a fitted effect of over 50% in size; note: potency is the fitted concentration of half-maximal effect
Summary of the method: as §1

[7] = qHTS RealTime-Glo MT Cell Viability Assay in HEK293 cells - 40 hour (AID 1224874); settings: RealTime-Glo luminescence; max response: active compounds read low; note: nearly all actives have a fitted effect of over 50% in size; note: potency is the fitted concentration of half-maximal effect; for max response: % is set by controls: 0 for no effect and ±100 for the full control effect
Summary of the method: (§3)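 600 cells/well were plated with the nonlytic NanoLuc/prosubstrate reagent, pre-incubated 5 h, then given 23 nL of compound in DMSO. Incubation at 37 C for 40 h, with luminescence from viable-cell-reduced substrate read repeatedly from 0 h.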

[8] = A CellTox Green Cytotoxicity Assay to monitor cytotoxicity in HepG2 cells - 40 hour (AID 1224879); note: nearly all actives have a fitted effect of over 40% in size; note: potency is the fitted concentration of half-maximal effect
Summary of the method: (§4)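 HepG2 cells, 600/well, preincubated 5 h with CellTox Green dye, then exposed to Tox21 compounds in DMSO at 37 C for up to 40 h. Dead-cell DNA fluorescence read at the indicated time point.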

[9] = qHTS RealTime-Glo MT Cell Viability Assay in HEK293 cells - 0 hour (AID 1224880); note: top concentration of the series differs between compounds; % is set by controls: 0 for no effect and ±100 for the full control effect; nearly all actives have a fitted effect of over 45% in size
Summary of the method: as §3

[10] = qHTS assay to identify small molecule agonists of the hypoxia (HIF-1) signaling pathway (AID 1224846; active = well fitted activation curve with a large enough effect in the signal ratio in the repeat runs, not every such curve was filed as active; the % refers to the signal ratio; note: % is set by controls: 0 for no effect and ±100 for the full control effect)
Summary of the method: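 HRE-bla ME-180 beta-lactamase reporter cells in medium with 0.5% dialyzed FBS, pre-incubated 5 h then exposed to compounds 17 h at 37C, 5% CO2; reporter induction read with CCF4-AM FRET substrate.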

[11] = qHTS assay to identify small molecule agonists of H2AX - cell viability counter screen (AID 1224847; calls by dose curve; note: nearly all actives have a fitted effect of over 30% in size; note: potency is the fitted concentration of half-maximal effect)
Summary of the method: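 Cells plated first: CHO-K1, 1000 per well in 10% FBS medium, incubated overnight at 37C. Then 15-point compound titration added (final DMSO 0.76%) for 3 hr. Finally CellTiter-Glo added and luminescence read.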

[12] = qHTS assay to identify small molecule antagonists of the estrogen related receptor (ERR) signaling pathway from Tox21 library (AID 1224848); note: nearly all actives have a fitted effect of over 50% in size; note: potency is the fitted concentration of half-maximal effect
Summary of the method: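 Reading was by luminescence 30 min after ONE-Glo addition. Before that, ERR cells at 2,000 per well had rested 6 h at 37 C/5% CO2 and then received pin-tooled compounds in DMSO for 18 h at 37 C.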

[13] = qHTS assay to identify small molecule agonists of the estrogen related receptor (ERR) signaling pathway from Tox21 library (AID 1224849; calls by dose curve; note: % is set by controls: 0 for no effect and ±100 for the full control effect; nearly all actives have a fitted effect of over 15% in size); settings: ERR reporter cell line, ONE-Glo luciferase, 18 h; at 92.4 µM (top of the series) unless noted
Summary of the method: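 ERR reporter cells (NTP line) pre-incubated 6 hours at 37 C, then exposed to compounds for 18 hours at 37 C. ONE-Glo luciferase luminescence was read after 30 minutes at room temperature.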

[14] = qHTS RealTime-Glo MT Cell Viability Assay in HepG2 cells - 24 hour (AID 1224867); note: nearly all actives have a fitted effect of over 50% in size; note: potency is the fitted concentration of half-maximal effect
Summary of the method: (§5)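 HepG2 cells (600/well) were dispensed with RealTime-Glo reagents, incubated 5 h at 37 °C, then treated with compounds in DMSO for up to 40 h. Nonlytic NanoLuc luminescence reflecting viable cells was read at each stated time point.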

[15] = qHTS RealTime-Glo MT Cell Viability Assay in HepG2 cells - 40 hour (AID 1224870); note: nearly all actives have a fitted effect of over 50% in size; note: potency is the fitted concentration of half-maximal effect
Summary of the method: (§6)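 Real-time viability: cells seeded at 600 per well together with NanoLuc and cell-permeant prosubstrate, compounds added after 5 h incubation. Luminescence tracked at 0, 8, 16, 24, 32 and 40 h of exposure.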

[16] = qHTS RealTime-Glo MT Cell Viability Assay in HepG2 cells - 8 hour (AID 1224873); note: nearly all actives have a fitted effect of over 55% in size; note: potency is the fitted concentration of half-maximal effect
Summary of the method: as §6

[17] = A CellTox Green Cytotoxicity Assay to monitor cytotoxicity in HEK293 cells - 24 hour (AID 1224875); note: nearly all actives have a fitted effect of over 45% in size; note: potency is the fitted concentration of half-maximal effect; for activity change: % is set by controls: 0 for no effect and ±100 for the full control effect
Summary of the method: as §2

[18] = qHTS RealTime-Glo MT Cell Viability Assay in HepG2 cells - 32 hour (AID 1224877); note: nearly all actives have a fitted effect of over 55% in size; note: potency is the fitted concentration of half-maximal effect
Summary of the method: as §5

[19] = A CellTox Green Cytotoxicity Assay to monitor cytotoxicity in HepG2 cells - 24 hour (AID 1224878); note: nearly all actives have a fitted effect of over 45% in size; note: potency is the fitted concentration of half-maximal effect; for Cytotoxicity: % is set by controls: 0 for no effect and ±100 for the full control effect
Summary of the method: as §4

[20] = A CellTox Green Cytotoxicity Assay to monitor cytotoxicity in HepG2 cells - 16 hour (AID 1224876); note: nearly all actives have a fitted effect of over 45% in size; note: potency is the fitted concentration of half-maximal effect
Summary of the method: as §4

CC(C)OC(=O)C(O)(c1ccc(Cl)cc1)c1ccc(Cl)cc1
active: Potency [1] 54.9 µM | Potency [2] 80 µM | Potency [3] 21.9 µM | Potency [5] 49 µM | Potency [6] 30.9 µM | Potency [7] 24.5 µM | Potency [8] 38.9 µM
inactive: Potency [4] | Potency [9]

N#CCc1ccc(Cl)cc1
inactive: Potency [1] | outcome [10] | Potency [11] | Potency [12] | activity change, positive = activation [13] 1.98% | Potency [14] | Potency [3] | Potency [4] | Potency [15] | Potency [5] | Potency [6] | Potency [16] | max response [7] 1.31% | Potency [17] | Potency [18] | Potency [19] | Potency [8] | Potency [9]

Oc1cccc(-c2ccccc2)c1
inactive: Potency [1] | outcome [10] | Potency [12] | Potency [14] | Potency [4] | Potency [5] | Potency [16] | Potency [17] | Potency [20] | Potency [18] | Potency [19] | Potency [8] | Potency [9]

[CH3][Hg][Cl]
active: Potency [1] 10.9 µM | Potency [11] 50.4 µM | Potency [14] 10.9 µM | Potency [15] 10.9 µM | Potency [5] 6.9 µM | Potency [6] 4.89 µM | Potency [7] 3.88 µM | Potency [17] 7.74 µM | Potency [20] 12.3 µM | Potency [18] 10.9 µM | Potency [19] 12.3 µM | Potency [8] 12.3 µM

N#Cc1c(-c2ccc(Cl)cc2)[nH]c(C(F)(F)F)c1Br
inactive: Potency [1] | activity change, positive = activation [13] -60.7% | Potency [14] | Potency [4] | Potency [15] | Potency [17] | Potency [20] | Potency [9]
active: Potency [11] 2.84 µM | Potency [12] 0.344 µM | Potency [3] 1.55 µM | Potency [5] 49 µM | Potency [6] 6.92 µM | Potency [7] 1.23 µM

O=c1oc2ccccc2c(O)c1Cc1c(O)c2ccccc2oc1=O
inactive: Potency [1] | Potency [11] | activity change, positive = activation [13] -18.2% [at 42.5 µM] | Potency [14] | Potency [4] | Potency [15] | Potency [5] | Potency [6] | max response [7] 0.643% | Potency [17] | Potency [20] | Potency [18] | Potency [19] | Potency [8]

CC(=O)[O-].CC(=O)[O-].[Hg+2]
inactive: Potency [4]
active: Potency [1] 3.47 µM | Potency [11] 6.35 µM | Potency [14] 2.19 µM | Potency [15] 2.45 µM | Potency [5] 5.49 µM | Potency [16] 2.45 µM | Potency [7] 1.55 µM | Potency [17] 21.9 µM | Potency [20] 2.75 µM | Potency [18] 2.19 µM | Potency [19] 2.19 µM | Potency [8] 1.55 µM

CN(C)S(=O)(=O)N(SC(F)(Cl)Cl)c1ccccc1
active: Potency [1] 19.5 µM | Potency [11] 89.8 µM | Potency [14] 11 µM | Potency [3] 3.89 µM | Potency [15] 9.77 µM | Potency [5] 3.09 µM | Potency [6] 4.9 µM | Potency [16] 21.9 µM | Potency [7] 4.36 µM | Potency [17] 13.8 µM | Potency [18] 9.77 µM | Potency [19] 7.76 µM | Potency [8] 4.9 µM
inactive: Potency [4] | Potency [9]

CC(=O)OC1(c2ccccc2)CCN(CCc2ccccc2)CC1
inactive: Potency [1] | outcome [10] | Potency [14] | Potency [4] | Potency [15] | Potency [16] | Potency [17] | Potency [20] | Potency [18] | Potency [19] | Potency [9]
active: Potency [3] 31.6 µM | Potency [6] 25.1 µM | Potency [7] 28.2 µM

CCCCCCCCCCCCCCCCCCn1cc[n+](C)c1
active: Potency [1] 43.4 µM | Potency [11] 22.4 µM | Potency [12] 5.42 µM | Potency [14] 34.5 µM | Potency [3] 7.72 µM | Potency [15] 21.7 µM | Potency [5] 19.4 µM | Potency [6] 24.4 µM | Potency [7] 7.72 µM | Potency [17] 21.7 µM | Potency [18] 24.4 µM | Potency [8] 19.4 µM
inactive: activity change, positive = activation [13] -74.3% | Potency [16]

Oc1c(Br)c(Br)c(Br)c(Br)c1Br
inactive: Potency [14] | Potency [4] | Potency [5] | Potency [16] | Potency [17] | Potency [20] | Potency [18] | Potency [8] | Potency [9]
active: Potency [1] 43.9 µM | Potency [11] 80.5 µM

[Hg+2].[I-].[I-]
active: Potency [1] 1.95 µM | Potency [11] 8 µM | Potency [14] 9.77 µM | Potency [3] 3.09 µM | Potency [15] 12.3 µM | Potency [5] 21.9 µM | Potency [6] 3.47 µM | Potency [16] 12.3 µM | Potency [7] 2.45 µM | Potency [17] 24.5 µM | Potency [18] 11 µM | Potency [8] 6.16 µM

CN(C)CCc1c[nH]c2cccc(O)c12
inactive: Potency [1] | Potency [11] | Potency [14] | Potency [3] | Potency [4] | Potency [15] | Potency [5] | Potency [6] | Potency [16] | max response [7] -1.01% | Potency [17] | Potency [20] | Potency [18] | Potency [9]

CC1(C)[C@H](C(=O)O[C@H](C#N)c2cccc(Oc3ccccc3)c2)[C@@H]1/C=C(\Cl)C(F)(F)F
inactive: Potency [1] | Potency [11] | Potency [14] | Potency [3] | Potency [4] | Potency [15] | Potency [5] | Potency [16] | max response [7] -24.1% | Potency [17] | Potency [20] | Potency [18] | Potency [8] | Potency [9]

c1cc[c]([Sb]([c]2ccccc2)[c]2ccccc2)cc1
active: Potency [3] 54.9 µM | Potency [7] 54.9 µM
inactive: Potency [1] | outcome [10] | Potency [14] | Potency [4] | Potency [15] | Potency [5] | Potency [16] | Potency [17] | Potency [20] | Potency [18] | Potency [19] | Potency [8] | Potency [9]
